Screening results from PubChem.
ELG1 DNA repair: qHTS screen for small molecules that inhibit ELG1-dependent DNA repair in human embryonic kidney (HEK293T) cells expressing luciferase-tagged ELG1. Potency, µM (series often up to 46.1 µM), for the others: at the highest dose activity change, negative = inhibition, most hits filed as inhibitors. AID 504467, 2011. 330,000 tested, 2.3% active. HEK293T ELG1-luciferase reporter, luminescence, 16 h; DNA damage induced by 5-fluorouridine; note: potency is the fitted concentration of half-maximal effect; nearly all actives have a fitted effect of over 55% in size
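5-Fluorouridine DNA damage + compound/DMSO, 2,000 cells/well, 16 h, 37 °C/5% CO2. ONE-Glo, 30 min RT, luminescence. Readout = decrease in reporter signal.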
HT1080NT lethal: qHTS for induction of synthetic lethality in tumor cells producing 2HG: qHTS for the HT-1080-NT fibrosarcoma cell line; HT-1080-NT fibrosarcoma viability, CellTiter-Glo ATP luminescence, 48 h; Potency, µM (titrated, usually from 46.1 µM), inactives show at the top dose activity, negative = less viability, hits mostly cytotoxic; 360,000 tested, 1.6% active; AID 686970, 2013;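 note: NT is the 2HG producing partner of a matched IDH1 knockdown line; potency is the fitted concentration of half-maximal effect; 0% = DMSO-treated cells and -100% = media-only wells without cells; nearly all actives have a fitted effect of over 55% in size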
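Luminescent CellTiter-Glo readout after 48 hours of compound exposure at 37 degrees C defined viability of HT-1080-NT cells. Activity was normalized to DMSO wells and cell-free media wells; concentration-response curves were fitted and assigned curve classes.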
TDP1 cell noCPT: qHTS for Inhibitors of human tyrosyl-DNA phosphodiesterase 1 (TDP1): qHTS in cells in absence of CPT. DT40 Tdp1-/- hTDP1 cells, no CPT, ATP luminescence, 48 h. Potency, µM (series often up to 46.2 µM), without a hit: at the highest dose activity change, negative = growth inhibition, usual class: inhibitors. AID 686978, 2013. 420,000 tested, 15% active; note: potency is the fitted concentration of half-maximal effect; nearly all actives have a fitted effect of over 55% in size
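No-CPT arm: Tdp1-/-;hTDP1 DT40 cells (400/well) plus compounds, incubated ≥48 hr at 37 °C. Readout CellTiter-Glo luminescence.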
DT40 TDP1 CPT: qHTS for Inhibitors of human tyrosyl-DNA phosphodiesterase 1 (TDP1): qHTS in cells in presence of CPT. AID 686979, 2013. 420,000 tested, 12% active. Potency, µM (titrated, usually from 46.2 µM), for inactives: top-dose activity change, negative = growth inhibition, usual class: inhibitors. chicken DT40 Tdp1-/-;hTDP1 cells + 20 nM CPT, ATP luminescence, 48 h; note: potency is the fitted concentration of half-maximal effect; nearly all actives have a fitted effect of over 55% in size
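Chicken DT40 Tdp1-/- cells complemented with human TDP1, 400 cells/well, exposed to compounds plus 20 nM camptothecin for at least 48 h at 37 C; viability read as ATP content by CellTiter-Glo luminescence.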
IL1B secr inh: qHTS for Inhibitors of Inflammasome Signaling: IL-1-beta AlphaLISA Primary Screen. THP-1 LPS/ATP IL-1B secretion, AlphaLISA, 16 h; stronger effect = lower value. activity change, % at 57.5 µM. 360,000 tested, 4.7% active; in the data active = activity change below about -50%; inconclusive = mostly about -30% to -49%
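THP-1 cells pretreated 1 hr with compounds (up to 57.5 uM final), then stimulated with LPS (250 ng/mL final) plus ATP (1.25 mM final); secreted IL-1B measured by AlphaLISA after 16 hr, decreased signal indicating inhibition.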
HT1080 IDH1KD tx: qHTS for induction of synthetic lethality in tumor cells producing 2HG: qHTS for the HT-1080-IDH1KD cell line; AID 686971, 2013; 360,000 tested, 2% active; HT-1080 IDH1 knockdown viability, ATP luminescence, 48 h; Potency, µM (titrated, usually from 46.1 µM), for inactives: top-dose activity, negative = toxicity, most hits filed as cytotoxic;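 note: potency is the fitted concentration of half-maximal effect; 0% = DMSO wells and -100% = cell-free medium wells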
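Cytotoxicity counter-line: IDH1KD HT-1080, 48 h, CellTiter-Glo. Curves classed by r2, magnitude and activity.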
Numbers without * were called inactive; ? = inconclusive; / = no result shown; [ ] = dose if it differs, or a comment. Only some compounds are listed: those with a hit (about 19% of all), similar ones and a draw of the others. Unless noted, calls come from the whole dose curve; as a rule, active = well fitted curve in the direction sought with a large enough effect; inconclusive = small, poorly fitted or top-dose-only effect, or another doubt; inactive = no such curve, though single readings can be large; an effect the other way counts as inactive or inconclusive. Unless noted, % is set by controls: 0 for no effect and ±100 for the full control effect.

SMILES | ELG1 DNA repair | HT1080NT lethal | TDP1 cell noCPT | DT40 TDP1 CPT | IL1B secr inh | HT1080 IDH1KD tx
O=C1NC(=O)C(=Cc2ccccc2[N+](=O)[O-])C(=O)N1 | / | 14.1% | 16.4µM* | 14.6µM* | 12.6 | 8.5%
COCCCn1c(N)c(C(=O)Nc2ccccc2)c2nc3ccccc3nc21 | 16.4µM* | ? | ? | 29.1µM* | -75.7* | ?
COc1ccc2c(c1)[C@@]13CCCCC1[C@@H](C2)N(C)CC3 (some centres undefined) | / | / | 16.4µM* | -124.6% | / | /
Cc1ccc(/C(CSc2nccn2-c2ncc(C(F)(F)F)cc2Cl)=N\O)cc1 | -4.9% | -9.8% | 18.4µM* | ? | 0.7 | -13.6%
CN(C)C1C(=O)C(C(N)=O)=C(O)C2(O)C(=O)C3=C(O)c4c(O)cccc4C(C)(O)C3CC12 (centres undefined) | -2.7% | -9.7% | -18.6% | -27.0% | -17.2 | -8.4%
COc1ccc(CNCCc2ccc(Cl)cc2)c(OC)c1OC | ? | -12.7% | 9.2µM* | 16.4µM* | -16.6 | -1.5%
COc1cc(C2c3cc4c(cc3CC3COC(=O)C32)OCO4)cc(OC)c1O (centres undefined) | / | ? | 0.291µM* | 0.0517µM* | 26.0 | ?
CC(C)NCC(O)c1ccc([N+](=O)[O-])cc1 (centres undefined) | / | / | -11.3% | 1.2% | / | /
CC(C)C(=O)Nc1ccc(N2CCN(C)CC2)c(F)c1 | 0.0% | 19.7% | 2.3% | 0.9% | 26.3 | 3.1%
CC(C)(C)OC(=O)c1c(N)n(Cc2ccco2)c2nc3ccccc3nc12 | ? | -8.7% | ? | ? | ? | -5.4%
C[C@H](NC(=O)[C@@H](N)Cc1ccc(O)cc1)C(=O)NCC(=O)N(C)[C@@H](Cc1ccccc1)C(=O)N[C@H](CO)CCS(C)=O (some centres undefined) | / | / | -23.0%[4.12 µM] | ? | / | /
O=C(C1CCCCC1)N1Cc2ccccc2-n2nncc2C1 | / | 1.3% | -110.8% | -104.2% | 3.2 | -1.8%
c1nc2nc3c(c(N4CCNCC4)n2n1)CCCC3 | -3.7% | -5.9% | 12.3% | 2.3% | 0.0 | -2.0%
COc1ccc(CN2CCN(C(=O)Cc3ccccc3)CC2)cc1Br | -17.8% | 6.0% | -10.4% | -18.6% | -19.7 | 8.8%
O=C1NC(=O)C(=Cc2ccc(-c3ccccc3[N+](=O)[O-])o2)C(=O)N1 | 21.7% | ? | 13µM* | 7.31µM* | / | -28.3%
CCCNC(=O)c1cc2c(c(-c3cccc(-c4cc5ccccc5o4)c3)n1)[C@H](CCO)N(C(=O)NC(C)C)C2 | / | ? | 11.6µM* | 8.2µM* | -72.1* | ?
COC(=O)C1=C(c2c(C)noc2C)C[C@@H]2CC[C@H]1N2C(=O)NCc1ccc(C(F)(F)F)cc1 | 16.6% | -2.2% | ? | ? | 18.3 | -6.0%
CCC(C)NC(=O)c1c(N)n(CCCOC)c2nc3ccccc3nc12 (centres undefined) | 16.4µM* | -3.7% | ? | -6.3% | ? | -4.1%
O=C(Nc1ccc(Br)cc1C(=O)c1ccccc1Cl)c1ccccc1F | / | / | -14.0% | 8.5% | / | /
COc1ccc2c(c1)NP(=S)(Oc1ccccc1)N2 (centres undefined) | ? | 8.1% | 14.6µM* | ? | 5.5 | 3.7%
NP(=O)(OCCCc1ccccc1)Oc1ccccc1Cl (centres undefined) | ? | 1.2% | -3.7% | 4.1% | -0.6 | 7.3%
O=C(Nc1ccc(F)cc1)N1Cc2ccccc2-n2nncc2C1 | / | -2.4% | -2.4% | -2.0% | -1.7 | 0.1%
CC(=O)c1ccc(N2CCN(S(=O)(=O)c3cc(-c4onc(C)c4C)ccc3C)CC2)cc1 | / | / | 9.2µM* | 8.2µM* | / | /
CC(=O)Nc1cc(-c2cccc(C(=O)N(C)C)c2)cn2c(-c3cccc(C(F)(F)F)c3)cnc12 | / | ? | 16.4µM* | 18.4µM* | -20.3 | -29.1%
CC(C)N1CC=C(c2c[nH]c3ccccc23)CC1 | ? | -16.1% | 4.61µM* | 7.31µM* | 4.3 | -19.9%
SMILES | ELG1 DNA repair | HT1080NT lethal | TDP1 cell noCPT | DT40 TDP1 CPT | IL1B secr inh | HT1080 IDH1KD tx
O=C1C=C2C(=CCOC2O)O1 (centres undefined) | / | / | 0.146µM* | 0.103µM* | / | /
COC(=O)C1=C(c2cc3ccccc3s2)C[C@@H]2CC[C@H]1N2C(=O)N1CCC(C)CC1 | / | -1.7% | 2.59µM* | 5.17µM* | -19.1 | -23.5%
CC(=O)N1CC[N+](C)(C)CC1 | / | / | -4.7% | -3.4% | / | /
Oc1ccccc1/C=N/[n+]1ccccc1 | 0.0% | 5.8% | 18.4µM* | 20.6µM* | 4.4 | -1.1%
CC(=O)Nc1cccc(-c2ccnc3c2CC(C(=O)NCc2ccco2)O3)c1 (centres undefined) | / | ? | 1.64µM* | 1.84µM* | 23.1 | 2.31µM*
Cc1ccc([C@H]2C[C@@H](O)[C@H](n3cc(COC(=O)c4ccccc4)nn3)CN2C(=O)C2CCCCC2)cc1 | / | -0.1% | ? | -23.2% | -26.1 | 0.1%
O=C1NC(=O)N(c2ccccc2)C(=O)/C1=C\c1ccc([N+](=O)[O-])s1 | -1.4% | 4.3% | 8.2µM* | 20.6µM* | -69.4* | -2.0%
COc1ccc(NC(=O)CN(C)C(=O)CSC(c2ccccc2)c2ccccc2)cc1 | ? | -9.3% | ? | -27.6% | -1.8 | -22.5%
O=[N+]([O-])c1ccc(C(c2ccc([N+](=O)[O-])cc2)c2ccc([N+](=O)[O-])cc2)cc1 | / | ? | 11.6µM* | 7.31µM* | -7.4 | ?
CN1C2CCC1CC(OC(c1ccc(F)cc1)c1ccc(F)cc1)C2 (centres undefined) | / | / | 7.31µM* | 6.51µM* | / | /
COC(=O)C1=C(c2cc3ccccc3s2)C[C@@H]2CC[C@H]1N2C(=O)NCC1CC1 | / | 2.7% | 16.4µM* | ? | 10.9 | -1.7%
